Data on eight compounds can be found in ChEMBL document CHEMBL1961873, “Compounds: GSK PKIS; Assays: Nanosyn kinase panel” (2012).

For orientation: inhibition means the change of the read-out against control, counted positive when it falls.

Molecules are shown by their SMILES.

Experiment [1] has as its target T1, Inhibitor of nuclear factor kappa-B kinase subunit epsilon (Homo sapiens) (UniProt Q14164).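 Also: reported values are averaged percent inhibition figures against human IKKε.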
T1 sequence (whole entry): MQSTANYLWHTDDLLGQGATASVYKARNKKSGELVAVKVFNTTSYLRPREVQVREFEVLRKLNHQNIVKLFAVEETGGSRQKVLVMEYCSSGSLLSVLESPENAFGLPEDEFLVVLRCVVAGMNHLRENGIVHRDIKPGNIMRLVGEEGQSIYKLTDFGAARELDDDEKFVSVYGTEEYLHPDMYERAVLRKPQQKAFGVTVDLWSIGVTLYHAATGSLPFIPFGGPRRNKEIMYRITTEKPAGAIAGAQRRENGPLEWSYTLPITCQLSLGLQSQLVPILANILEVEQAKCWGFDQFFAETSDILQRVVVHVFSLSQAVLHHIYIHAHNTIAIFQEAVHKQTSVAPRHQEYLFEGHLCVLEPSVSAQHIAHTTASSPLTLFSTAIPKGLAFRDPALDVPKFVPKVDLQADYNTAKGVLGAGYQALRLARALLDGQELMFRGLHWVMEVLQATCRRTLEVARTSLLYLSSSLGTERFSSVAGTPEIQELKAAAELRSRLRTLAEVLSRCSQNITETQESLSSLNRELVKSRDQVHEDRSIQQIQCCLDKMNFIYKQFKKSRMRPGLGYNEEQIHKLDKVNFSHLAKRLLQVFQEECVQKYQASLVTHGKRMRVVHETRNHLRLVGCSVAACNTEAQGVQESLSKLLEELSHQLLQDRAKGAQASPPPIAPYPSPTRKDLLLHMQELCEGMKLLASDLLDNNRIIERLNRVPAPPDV
The settings on record: at 1 µM.

Experiment [2] deals with T2, Serine/threonine-protein kinase Nek1 (Homo sapiens) (UniProt Q96PY6).
T2 sequence (whole entry): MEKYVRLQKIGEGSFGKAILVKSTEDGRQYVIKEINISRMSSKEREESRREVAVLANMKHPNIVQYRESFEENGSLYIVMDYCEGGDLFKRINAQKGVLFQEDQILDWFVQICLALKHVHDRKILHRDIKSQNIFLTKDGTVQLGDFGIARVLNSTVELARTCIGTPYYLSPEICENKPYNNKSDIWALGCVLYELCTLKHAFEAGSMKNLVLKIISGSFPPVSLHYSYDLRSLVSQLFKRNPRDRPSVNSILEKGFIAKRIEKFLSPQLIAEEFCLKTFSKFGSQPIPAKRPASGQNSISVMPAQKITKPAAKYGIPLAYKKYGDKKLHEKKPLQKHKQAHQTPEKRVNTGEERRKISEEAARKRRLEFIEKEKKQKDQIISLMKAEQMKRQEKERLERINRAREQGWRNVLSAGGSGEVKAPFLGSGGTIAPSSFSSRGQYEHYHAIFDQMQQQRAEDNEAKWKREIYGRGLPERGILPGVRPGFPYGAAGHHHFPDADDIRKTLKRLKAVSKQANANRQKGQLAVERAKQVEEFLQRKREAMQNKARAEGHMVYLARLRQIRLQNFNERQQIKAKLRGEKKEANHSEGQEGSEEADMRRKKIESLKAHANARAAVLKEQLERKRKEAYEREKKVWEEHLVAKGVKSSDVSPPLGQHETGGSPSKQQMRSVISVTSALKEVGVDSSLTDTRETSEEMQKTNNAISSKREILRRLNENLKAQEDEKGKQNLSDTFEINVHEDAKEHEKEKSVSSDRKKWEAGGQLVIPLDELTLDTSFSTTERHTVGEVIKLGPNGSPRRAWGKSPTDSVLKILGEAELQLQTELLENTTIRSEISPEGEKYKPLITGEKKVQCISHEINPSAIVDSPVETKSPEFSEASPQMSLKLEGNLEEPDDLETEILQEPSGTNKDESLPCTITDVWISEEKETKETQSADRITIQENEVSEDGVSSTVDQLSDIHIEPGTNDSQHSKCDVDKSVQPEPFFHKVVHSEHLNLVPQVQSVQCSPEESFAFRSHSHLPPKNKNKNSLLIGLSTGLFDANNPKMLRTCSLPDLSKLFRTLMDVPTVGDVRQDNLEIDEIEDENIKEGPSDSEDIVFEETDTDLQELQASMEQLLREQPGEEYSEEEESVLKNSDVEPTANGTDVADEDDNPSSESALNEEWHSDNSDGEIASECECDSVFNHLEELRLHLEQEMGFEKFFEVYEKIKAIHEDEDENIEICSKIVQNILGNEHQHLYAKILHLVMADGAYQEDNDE
The settings on record: at 0.1 µM.

Experiment [3] addresses T2, Serine/threonine-protein kinase Nek1 (Homo sapiens). The settings on record: at 1 µM.
In experiment [4] the target is T3, Serine/threonine-protein kinase Nek2 (Homo sapiens) (UniProt P51955).
T3 sequence (whole entry): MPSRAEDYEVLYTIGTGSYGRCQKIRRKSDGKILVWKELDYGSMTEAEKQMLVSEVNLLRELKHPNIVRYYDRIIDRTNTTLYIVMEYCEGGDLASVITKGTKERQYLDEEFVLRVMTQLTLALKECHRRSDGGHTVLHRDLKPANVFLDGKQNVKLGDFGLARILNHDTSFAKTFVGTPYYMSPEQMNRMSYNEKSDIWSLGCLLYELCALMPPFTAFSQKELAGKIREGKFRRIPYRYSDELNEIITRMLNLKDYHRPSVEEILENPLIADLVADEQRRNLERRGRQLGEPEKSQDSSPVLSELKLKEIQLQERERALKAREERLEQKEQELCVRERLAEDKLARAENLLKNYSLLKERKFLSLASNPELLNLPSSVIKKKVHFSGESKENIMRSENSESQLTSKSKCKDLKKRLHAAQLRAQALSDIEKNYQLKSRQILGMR
The settings on record: at 0.1 µM.

The target in experiment [5] is T3, Serine/threonine-protein kinase Nek2 (Homo sapiens). The settings on record: at 1 µM.
Experiment [6] deals with Serine/threonine-protein kinase Nek6 (Homo sapiens) (UniProt Q9HC98). The settings on record: at 0.1 µM.
Experiment [7] has the same target. The settings on record: at 1 µM.
Experiment [8] addresses Serine/threonine-protein kinase Nek7 (Homo sapiens) (UniProt Q8TDX7). The following applies: at 0.1 µM.
For experiment [9] the target is unchanged. The following applies: at 1 µM.
Experiment [10] concerns the target T4, Serine/threonine-protein kinase Nek9 (Homo sapiens) (UniProt Q8TD19).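 Also: reported value is the mean percent inhibition of NEK9.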
T4 sequence (whole entry): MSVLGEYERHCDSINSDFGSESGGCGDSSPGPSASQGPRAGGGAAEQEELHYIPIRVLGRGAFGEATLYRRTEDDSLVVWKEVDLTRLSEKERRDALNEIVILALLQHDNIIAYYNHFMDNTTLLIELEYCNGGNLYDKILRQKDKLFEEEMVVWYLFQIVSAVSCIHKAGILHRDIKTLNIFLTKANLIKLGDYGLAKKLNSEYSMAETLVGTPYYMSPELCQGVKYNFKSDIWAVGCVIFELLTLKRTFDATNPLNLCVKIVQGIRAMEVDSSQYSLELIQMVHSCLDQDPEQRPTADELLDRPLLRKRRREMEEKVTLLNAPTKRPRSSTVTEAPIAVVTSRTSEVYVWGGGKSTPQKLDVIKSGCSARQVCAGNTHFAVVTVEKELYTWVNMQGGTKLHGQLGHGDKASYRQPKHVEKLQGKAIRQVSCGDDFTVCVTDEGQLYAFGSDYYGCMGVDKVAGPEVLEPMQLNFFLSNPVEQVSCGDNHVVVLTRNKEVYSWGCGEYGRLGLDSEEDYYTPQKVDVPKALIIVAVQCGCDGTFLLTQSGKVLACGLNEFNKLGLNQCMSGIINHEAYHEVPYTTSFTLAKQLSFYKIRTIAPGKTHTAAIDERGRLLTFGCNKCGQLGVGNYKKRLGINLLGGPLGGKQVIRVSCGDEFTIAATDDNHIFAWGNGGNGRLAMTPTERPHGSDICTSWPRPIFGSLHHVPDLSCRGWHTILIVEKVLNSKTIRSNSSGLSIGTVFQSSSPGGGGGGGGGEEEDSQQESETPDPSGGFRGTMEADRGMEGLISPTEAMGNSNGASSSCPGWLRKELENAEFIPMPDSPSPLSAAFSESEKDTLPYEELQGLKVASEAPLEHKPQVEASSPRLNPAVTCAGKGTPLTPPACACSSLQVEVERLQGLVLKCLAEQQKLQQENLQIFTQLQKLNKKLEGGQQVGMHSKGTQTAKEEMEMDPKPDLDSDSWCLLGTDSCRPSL
The following applies: at 0.1 µM.

Sequence of Serine/threonine-protein kinase Nek7 (Homo sapiens) (Q8TDX7 whole entry, looked up): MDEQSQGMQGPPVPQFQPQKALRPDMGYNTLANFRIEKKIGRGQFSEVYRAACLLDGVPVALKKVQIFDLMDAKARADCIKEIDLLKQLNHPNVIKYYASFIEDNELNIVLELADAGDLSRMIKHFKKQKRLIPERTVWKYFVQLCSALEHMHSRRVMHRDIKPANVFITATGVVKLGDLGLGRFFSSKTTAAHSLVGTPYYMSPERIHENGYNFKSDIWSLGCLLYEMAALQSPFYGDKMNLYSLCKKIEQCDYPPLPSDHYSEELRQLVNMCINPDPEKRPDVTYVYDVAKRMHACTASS
Sequence of Serine/threonine-protein kinase Nek6 (Homo sapiens) (Q9HC98 whole entry): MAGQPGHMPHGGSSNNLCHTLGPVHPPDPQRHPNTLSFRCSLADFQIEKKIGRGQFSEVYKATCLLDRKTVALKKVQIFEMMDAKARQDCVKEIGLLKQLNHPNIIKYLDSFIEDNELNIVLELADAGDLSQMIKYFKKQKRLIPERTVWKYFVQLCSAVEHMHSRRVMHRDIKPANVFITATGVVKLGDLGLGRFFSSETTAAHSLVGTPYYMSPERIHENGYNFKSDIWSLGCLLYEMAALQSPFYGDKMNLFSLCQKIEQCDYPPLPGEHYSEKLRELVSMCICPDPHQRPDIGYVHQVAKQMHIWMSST

In the case of `COc1cc2c(cc1Nc1nc(N3CCc4ccccc43)c3cc[nH]c3n1)N(C(=O)CN(C)C)CC2`, the inhibition is -0.46% in [1]; 1.31% in [2]; 1% in [3]; 2.74% in experiment [4]; 3.53% in [5]; 0.8% in experiment [6]. Besides, the inhibition in [7] is -0.68%; in experiment [8] it was 3.4%; in experiment [9], 3.29%; in experiment [10], 4.32%.
On to `COc1ccc(-c2coc3ncnc(N)c23)cc1`, for which the inhibition in [1] turned out to be 4.6%; in experiment [2], 2.17%; in [3], 2.92%; in experiment [4] it was 4.88%; in [5], 4.8%; in [6], 1.43%. For the same compound, the inhibition in experiment [7] worked out at 2.31%; in [8], 6.65%; in experiment [9] it was 4.79%; in experiment [10] it was 6.76%.
For the compound `COc1cc(C)c(NC(=O)CN(C)C)cc1Nc1nc(Nc2cccc(F)c2C(N)=O)c2cc[nH]c2n1`, the inhibition in experiment [1] was 5.68%; in experiment [2] it was 1.77%; in [3] it was -0.24%; in experiment [4], 3.86%; in experiment [5], 3.95%; in experiment [6], -0.84%. Further, the inhibition in experiment [7] is -0.26%; in experiment [8], 4.83%; in experiment [9] it was 9.65%; in experiment [10], 7.92%.
For the compound `COC(=O)Nc1nc2cc(Oc3ccc(NC(=O)Nc4cccc(C(=O)O)c4)cc3)ccc2[nH]1`, the inhibition in experiment [1] is 3.63%; in [2] it was 0.04%; in experiment [3] it was 2.1%; in experiment [4], -0.46%; in experiment [5] it was -6.05%; in [6], -0.14%. The inhibition in experiment [7] was -0.54%; in experiment [8], -2.43%; in experiment [9] it was -0.18%; in experiment [10], 3.39%.
With `COc1cc(C=NNc2ncnc3c2cnn3-c2ccccc2)ccc1O`, the inhibition was 8.67% in experiment [1]; 3.59% in experiment [2]; 15.8% in experiment [3]; 2.6% in experiment [4]; 3.58% in [5]; 1.23% in [6]. Besides, the inhibition was -0.37% in experiment [7], 3.01% in experiment [8], 5.26% in experiment [9] and 3.36% in [10].
Regarding `COc1ccc(-c2nn3ncccc3c2-c2ccnc(Nc3ccc(Cl)c(C(F)(F)F)c3)n2)cc1`, the inhibition stood at 5.7% in [1]; 1.43% in experiment [2]; 2.51% in [3]; 2.35% in [4]; 1.82% in experiment [5]; 3.06% in [6]. In addition, the inhibition in experiment [7] was 2.55%; in experiment [8], 3.34%; in experiment [9], 3.28%; in [10], 6.79%.
With `CCCN1CCC(Oc2cc(Nc3nc(Nc4cccc(F)c4C(N)=O)c4cc[nH]c4n3)c(OC)cc2Cl)CC1`, the inhibition in experiment [1] was -1.68%; in experiment [2] it was 0.59%; in [3], 0.62%; in experiment [4], -0.38%; in experiment [5], 1.09%; in experiment [6], 0.14%. Also, the inhibition was -2.04% in experiment [7], -8.48% in experiment [8], 1.7% in experiment [9] and -0.6% in experiment [10].
As for `Cc1ccc(C(=O)NC2CCCCC2)cc1-c1ccc(C(=O)NCC2CC2)cc1`, the inhibition in experiment [1] came out at 0.57%; in experiment [2] it was 1.91%; in experiment [3], 1.48%; in [4], 3.04%; in experiment [5], 3.36%; in [6], 3.51%. The inhibition in experiment [7] was -2.96%; in experiment [8], 4.39%; in experiment [9], 3.76%; in experiment [10], -0.48%.
